Assay [1] in a line: TOX21_p53_BLA_p2_viability: Viability Assessment in the Tox21 HCT-116 p53 Agonism Beta-lactamase Assay, Phase 2 (AID 2283591).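 Note: compound exposure lasted 16 h at 37 °C; actives lower the ATP signal meaning cytotoxicity.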 In short, it runs like this:
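HCT-116 p53-bla cells (4000/well) rested 5 h at 37C, then received compounds in DMSO (217-fold dilution) for 16 h at 37C, 5% CO2. After the CCF4 read, CellTiter-Glo was added; ATP luminescence was read after 30 min at room temperature.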

The target of assay [2] is Cellular tumor antigen p53 (Homo sapiens) (UniProt P04637). Put plainly: TOX21_p53_BLA_p2_ratio: Tox21 HCT-116 p53 Agonism Beta-lactamase Assay, Ratio, Phase 2 (AID 2283592). The procedure, abridged:
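Plated HCT116 p53-bla cells (4000/well) received compound after 5 h, then 16 h at 37C/5% CO2. CCF4-AM added, 2 h RT. Ratio of 460 to 530 nm emission taken as the p53 reporter signal.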

The target is the same in assay [3]. Kind of assay: TOX21_p53_BLA_p3_ratio: Tox21 HCT-116 p53 Agonism Beta-lactamase Assay, Ratio, Phase 3 (AID 2283596). The procedure, abridged:
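Cells were seeded at 4000/well, rested 5 h at 37C, then dosed with DMSO compound solutions (217-fold dilution) for 16 h. CCF4-AM substrate was loaded for 2 h at room temperature, and the 460/530 nm emission ratio was fitted for gain of signal versus DMSO.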

Assay [4] shares this target. Put plainly: TOX21_p53_BLA_p5_ratio: Tox21 HCT-116 p53 Agonism Beta-lactamase Assay, Ratio, Phase 5 (AID 2283599). The procedure, abridged: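 HCT-116 cells carrying a p53-inducible beta-lactamase reporter were seeded at 4000 cells/well and dosed after 5 h with compound in DMSO (217-fold dilution). After 16 h at 37C, CCF4-AM substrate was added for 2 h, and the 460/530 nm emission ratio was scored as gain-of-signal versus DMSO.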

The nature of assay [5]: TOX21_p53_BLA_p5_viability: Viability Assessment in the Tox21 HCT-116 p53 Agonism Beta-lactamase Assay, Phase 5 (AID 2283600). In short, it runs like this: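 Workflow: seed 4000 cells per well, wait 5 h, add compounds (DMSO, 217-fold dilution), incubate 16 h, load CCF4-AM 2 h, add CellTiter-Glo, read luminescence after 30 min.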
The target of assay [6] is Cellular tumor antigen p53 (Homo sapiens) (UniProt P04637). Kind of assay: TOX21_p53_BLA_p4_ratio: Tox21 HCT-116 p53 Agonism Beta-lactamase Assay, Ratio, Phase 4 (AID 2283601). In short, it runs like this: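 HCT116 cells carrying an inducible beta-lactamase reporter were plated at 4000 cells/well, rested 5 h, then exposed to compounds in DMSO (217-fold dilution) for 16 h at 37C. CCF4-AM substrate was loaded 2 h at room temperature; 460/530 nm emission ratio scored gain-of-signal versus DMSO.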
Chain of Cellular tumor antigen p53 (Homo sapiens) (P04637 whole entry, looked up): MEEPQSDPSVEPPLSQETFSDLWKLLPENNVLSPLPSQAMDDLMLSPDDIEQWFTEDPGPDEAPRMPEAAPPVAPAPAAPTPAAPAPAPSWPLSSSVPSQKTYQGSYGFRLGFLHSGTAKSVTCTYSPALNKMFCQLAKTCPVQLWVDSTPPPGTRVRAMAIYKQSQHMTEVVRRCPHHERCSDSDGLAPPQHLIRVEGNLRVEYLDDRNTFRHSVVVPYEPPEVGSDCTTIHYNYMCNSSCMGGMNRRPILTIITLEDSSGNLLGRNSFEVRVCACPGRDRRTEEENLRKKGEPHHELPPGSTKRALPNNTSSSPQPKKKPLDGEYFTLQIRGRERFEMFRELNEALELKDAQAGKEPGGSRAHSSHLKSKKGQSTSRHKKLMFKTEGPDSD

Assay [7] in a line: CCTE_Harrill_HTTr_Viability_MCF7: CCTE's 6-hour Cell Viability Assessment for the High-Throughput Transcriptomics (HTTr) Platform, in MCF-7 cells cultured in DMEM + 10% fetal bovine serum, Harrill Lab (AID 2284010; active = hit-call score of the fitted dose curve at least 0.9, where 1 is the maximum; inactive = score below 0.9). In short, it runs like this:
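Read-out is propidium iodide gain of signal by high-content imaging, reflecting membrane integrity loss. Measurements are taken 6 h after dosing, eight concentrations per chemical, with DMSO serving as baseline for bidirectional curve fitting.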

Assay [8] is described as follows: CCTE_Harrill_HTTr_Apoptosis_MCF7: CCTE's 6-hour Apoptosis Assessment for the High-Throughput Transcriptomics (HTTr) Platform, in MCF-7 cells cultured in DMEM + 10% fetal bovine serum, Harrill Lab (AID 2284011; active = hit-call score of the fitted dose curve at least 0.9, where 1 is the maximum; inactive = score below 0.9). The procedure, abridged:
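MCF-7 (DMEM + 10% FBS), 384-well; 8-pt dilution series, 6 h chemical exposure; caspase-3/7 activation via CellEvent Caspase 3/7 Green, HCI; bidirectional fit vs DMSO.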

Assay [9] can be described thus: ACEA_ER_AUC_viability: ACEA Biosciences xCELLigence Real-Time Cell Analysis on Estrogen Receptor Agonism for Viability (AID 2283782).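 Note: hit means loss of impedance signal meaning reduced cell growth or viability.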 In short, it runs like this: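 Continuous-exposure impedance cell analysis uses T-47D cells in charcoal-stripped serum, eight 1:4 dilutions topping at 100 uM final, biological duplicate. Area under the growth curve at 80 h is fitted against DMSO baseline.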

Results filed as inconclusive are left out. The source made the active and inactive calls. Rule for the calls, unless noted: active = hit-call score of the fitted dose curve at least 0.9, where 1 is the maximum; inconclusive = response in the unintended direction; inactive = score below 0.9.

By AC50 is commonly meant the concentration giving half of the maximal activity seen.

As for `C[C@@H]1CN(c2c(F)c(N)c3c(=O)c(C(=O)O)cn(C4CC4)c3c2F)C[C@H](C)N1`, the compound was called inactive in assay [1], in [2], in [3], in assay [4], in [5] and in [6]. In addition, the outcome in assay [7] and in assay [8] was inactive.

Take `CN(C)c1ccc(CCO)cc1`: the result in assay [1], in assay [2], in assay [3], in assay [4] and in [6] was inactive.

Regarding `CC(=O)N[C@@H]([C@@H](O)[C@H](O)[C@H](O)CO)[C@@H](O)CC(=O)C(=O)O`, the compound was classed as inactive in [1], in assay [2], in assay [3], in assay [4] and in assay [6].

In the case of `CC1CCc2cc(F)cc3c(=O)c(C(=O)O)cn1c23` (centres undefined), the compound was called inactive in assay [1], in [2], in assay [3], in assay [4], in assay [5] and in assay [6].

Take `NCCO/C=C/[C@H](N)C(=O)O`: the compound was called inactive in [1], in assay [2], in [3], in assay [4] and in assay [6].

Turning to `CN1CCC(=C2c3ccccc3C=Cc3ccccc32)CC1`, the values for the concentration at half-maximal activity (AC50) in assay [1] and in [2] were 39.3 µM (active) and 43.2 µM (active), respectively. Moreover, the result in assay [3], in assay [4] and in [6] was inactive.

Take `CC12CCC(C1)C(C)(C)C2=O` (centres undefined): the compound was called inactive in assay [1], in assay [2], in assay [3], in assay [4] and in [6].

For `FC(F)(F)C(F)(F)C(F)(F)C(F)(F)C(F)(F)F`, the compound was classed as inactive in assay [1], in assay [2], in [3], in [4] and in [6].

Turning to `CCCCCCCCCCCCCCCC(=O)NCCO`, the call in assay [1], in assay [2], in assay [3], in assay [4], in assay [5] and in assay [6] was inactive.

Consider `O=C(O)c1ccccc1C(=O)Nc1ccc(S(=O)(=O)Nc2nccs2)cc1`, for which the result in assay [1], in assay [2], in assay [3], in [4] and in assay [6] was inactive.

`CN(C)CCC=C1c2ccccc2CSc2ccccc21`: the compound was classed as inactive in assay [1], in assay [2], in assay [3] and in assay [4]. Further, in assay [6], the concentration at half-maximal activity (AC50) was 16.6 µM (active).

In the case of `C[C@]12C=CC(=O)C=C1CC[C@@H]1[C@@H]2[C@@H](O)C[C@@]2(C)[C@H]1CC[C@]2(O)C(=O)COC(=O)CCC(=O)O`, the call in assay [1], in assay [2], in assay [3], in [4] and in assay [6] was inactive.

Take `C=CC(=O)OCCOC(=O)CCC(=O)O`: the call in [1], in assay [2], in assay [3], in assay [4] and in [6] was inactive.

Turning to `Cc1cccc([N+](=O)[O-])c1C(=O)O`, the compound was classed as inactive in [1], in assay [2], in [3], in [4] and in [6].

Turning to `COC(=O)CCCCCCCCC(=O)OC`, the result in [1], in assay [2], in assay [3], in assay [4] and in assay [6] was inactive.

Take `CCCCCCCC`: the call in assay [1], in [2], in assay [3], in [4], in assay [5] and in [6] was inactive.

As to `ON=C1CCCC1`, the call in [1], in [2], in [3], in [4] and in [6] was inactive.

Take `CC1(C)[C@H](C(=O)O)N2C(=O)C[C@H]2S1(=O)=O`: the call in assay [1], in [2], in assay [3], in assay [4] and in [6] was inactive.

Turning to `NC[C@@H]1O[C@H](O[C@H]2[C@@H](O)[C@H](O[C@@H]3[C@@H](O)[C@H](N)C[C@H](N)[C@H]3O[C@H]3O[C@H](CO)[C@@H](O)[C@H](O)[C@H]3N)O[C@@H]2CO)[C@H](N)[C@@H](O)[C@@H]1O`, the result in assay [1], in assay [2], in assay [3], in assay [4] and in assay [6] was inactive.

On to `CC(C)OC(=O)Nc1ccc2nc(-c3cscn3)[nH]c2c1`, for which the call in [1] was inactive. The AC50 is 1.52 µM (active) in [2], 2.6 µM (active) in assay [3], 2.33 µM (active) in [4] and 1.09 µM (active) in [6].

On to `CC(=C(CCOP(=O)(O)O)SC(=O)c1ccccc1)N(C=O)Cc1cnc(C)nc1N`, for which the result in [1], in [2], in [3], in [4] and in [6] was inactive.

With `OCCCC1CCCCC1`, the compound was classed as inactive in assay [1], in assay [2], in [3], in assay [4], in [5] and in assay [7]. Further, the result in [8] was inactive.

`c1ccc2c(c1)OCC(CN1CCCCC1)O2` (centres undefined): the outcome in assay [1], in [2], in assay [3], in assay [4] and in [6] was inactive.

For `CCN(CC)CCOC(=O)c1ccc(N)cc1Cl`, the compound was classed as inactive in assay [1], in [2], in assay [3], in assay [4] and in assay [6].

On to `CC1=C(/C=C/C(C)=C/C=C/C(C)=C/C=C/C=C(C)/C=C/C=C(C)/C=C/C2=C(C)CCCC2(C)C)C(C)(C)CCC1`, for which the result in assay [1], in [2], in [3], in assay [4], in assay [5] and in assay [6] was inactive.

Take `CN(C)CCC[C@@]1(c2ccc(F)cc2)OCc2cc(C#N)ccc21`: the outcome in assay [1], in [2], in assay [3], in assay [4] and in [6] was inactive.

For `CC/C=C\C/C=C\C/C=C\C/C=C\C/C=C\C/C=C\CCC(=O)O`, the result in assay [1], in assay [2], in assay [3], in [4] and in assay [6] was inactive.

Consider `OC[C@@H](O)C(O)[C@H](O)CO`, for which the outcome in assay [1], in [2], in [3], in assay [4] and in assay [6] was inactive.

For `N#Cc1c(N(CC(=O)O)CC(=O)O)sc(C(=O)O)c1CC(=O)O`, the result in assay [1], in assay [2], in assay [3], in assay [4] and in assay [6] was inactive.

As to `CCCC/C=C/CCCCO`, the compound was called inactive in assay [1], in assay [2], in assay [3], in assay [4], in assay [5] and in assay [6]. Further, the AC50 in assay [9] is 50 µM (active).

Turning to `CC(C)c1ccccc1`, the result in assay [1], in assay [2], in [3], in [4] and in [6] was inactive.

Turning to `O=C1c2ccccc2C(=O)C1c1ccc(Cl)cc1`, the call in [1], in [2], in [3] and in assay [5] was inactive.

As for `Cc1cc(C)c(NC(=O)C[C@H](CC(=O)O)c2cccc3ccccc23)c(C(=O)N2CCC3(CCCC3)CC2)c1`, the outcome in assay [1], in assay [2], in assay [3] and in assay [6] was inactive.

With `COc1cccc(OC)c1C(=O)N[C@@H]1C(=O)N2[C@@H]1SC(C)(C)[C@@H]2C(=O)O`, the outcome in [1], in assay [2], in assay [3], in assay [5] and in [6] was inactive.

The values are drawn from PubChem BioAssay (EPA / NIEHS).
